The list is not random: actives were taken first. Their share in the collection is about 3.9%.
BoNT-A LC inh2 – inhibitors of Botulinum neurotoxin A light chain protease. multiplex microsphere protease substrate cleavage, flow cytometry. inhibition, % at 10 µM. 360,000 tested, 0.17% active. AID 588499; also: plate controls were buffer without enzyme for full effect and enzyme alone for no effect
SARS 3CLpro inh – SARS-CoV 3CLpro protease inhibition | P0C6X7 | recombinant SARS-CoV 3CLpro, quenched FRET peptide cleavage | inhibition, % at 6 µM | 290,000 tested, 0.14% active | AID 1706; in the data active = inhibition above about 12%
BoNT F protease – inhibitors of Botulinum neurotoxin F light chain protease. Multiplex microsphere protease cleavage assay, flow cytometry. inhibition, % at 10 µM. AID 588497. 360,000 tested, 0.22% active; in the data active = inhibition above about 35%, passing the limit was not always enough; inconclusive = no clear call, values can overlap the other calls; also: plate controls were buffer without enzyme for full effect and enzyme alone for no effect
Autofluor counter – compound fluorescence in toxin protease inhibitor counterscreen; compound autofluorescence counterscreen, microsphere flow cytometry; hits give high values; fluorescence intensity (no concentration beside the values); 360,000 tested, 3.1% active; AID 624483; in the data active = fluorescence intensity above about 16000; inconclusive = no clear call, values can overlap the other calls
Anthrax LF prot – anthrax lethal factor protease inhibition; P15917; multiplex microsphere protease cleavage assay, LF; inhibition, % at 10 µM; 360,000 tested, 0.12% active; AID 588501; also: plate controls were buffer without enzyme for full effect and enzyme alone for no effect
DUSP3 inh – inhibitors of human VHR1 phosphatase (DUSP3); recombinant VHR phosphatase, pNPP absorbance; inhibition, % at 13.3 µM; 290,000 tested, 0.52% active; AID 1654; in the data active = inhibition above about 50%
Target sequence (P51452 whole entry, looked up): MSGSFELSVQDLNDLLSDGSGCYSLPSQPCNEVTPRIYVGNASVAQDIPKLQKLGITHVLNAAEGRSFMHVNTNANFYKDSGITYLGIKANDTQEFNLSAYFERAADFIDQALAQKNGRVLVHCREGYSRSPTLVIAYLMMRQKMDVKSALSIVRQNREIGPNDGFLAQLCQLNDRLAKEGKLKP
* marks the source's active call; other numbers are inactive results; ? = inconclusive; nt = not tested or not shown; ! = not confirmed by another sample. Rule as the data show it, unless noted: active = inhibition above about 30%; inconclusive = no clear call, values can overlap the other calls; inactive = below that.

SMILES | BoNT-A LC inh2 | SARS 3CLpro inh | BoNT F protease | Autofluor counter | Anthrax LF prot | DUSP3 inh
Cc1ccc(S(=O)(=O)N2CCCC2C(=O)N(C)Cc2cccs2)cc1 (stereo not given) | ? | 2 | 1 | 19722* | 0 | -16
O=C(Nc1ccccc1F)Nc1ccccc1OC(F)F | -1 | 2 | -6 | 2029 | -1 | 56*
Cc1ccc(CCNC(=O)CCNS(=O)(=O)c2ccc3c(c2)oc(=O)n3C)cc1 | 0 | -6 | -3 | 9981 | -4 | -11
CCCCCc1c(C)nc(N2CCc3ccccc32)[nH]c1=O | 0 | 4 | 2 | 2394 | -2 | 53*
COc1ccccc1N1CCN(C(=O)Cc2cccs2)CC1 | ? | -6 | -1 | 22449* | -1 | 4
O=C(c1ccccc1-c1nc(-c2ccccc2)no1)N1CCOCC1 | 4 | -1 | 4 | 18009* | -4 | 17
COc1ccc(C)cc1S(=O)(=O)N(C)CC(=O)N1CCC(C(N)=O)CC1 | 0 | 3 | 2 | 4376 | 4 | 19
CC(C(=O)NCc1ccc(F)cc1)c1ccc([N+](=O)[O-])cc1 (stereo not given) | 1 | 0 | 2 | 2133 | 0 | -14
Cc1ccc(-c2[nH]nc3c2C(c2ccc(OC(=O)N4CCOCC4)cc2)C(C#N)=C(N)O3)cc1 (stereo not given) | ? | -3 | -2 | 16622* | -5 | -1
CC(=O)C12CCCCC1CC1C3CC(C)C4(O)CC(=O)CCC4(C)C3CCC12C (stereo not given) | 1 | 0 | 35* | 3351 | 10 | -2
CC1(CCC#N)N=C(SCCC#N)N(c2ccccc2)C1=O (stereo not given) | ? | -5 | -2 | 23294* | -1 | 16
CCn1cc(C(=O)O)c(=O)c2cc(OC)ccc21 | -14 | 2 | -51 | 19754* | -13 | 14
Nc1nn(S(=O)(=O)c2ccccc2)cc1-c1cccc([N+](=O)[O-])c1 | 0 | 1 | 5 | 4249 | -10 | -9
O=C1CC(NCc2ccccc2)C(=O)N1c1ccc(F)cc1 (stereo not given) | -1 | 7 | -8 | 4038 | -5 | 17
CC(C)CNS(=O)(=O)c1ccc2c(c1)OCCO2 | -2 | -1 | 0 | 24162* | -1 | 9
Cc1ccc(S(=O)(=O)n2cc(CO)c3ccccc32)cc1 | 0 | nt | ? | 3527 | -14 | nt
CC(C)OP(=O)(c1ccc(N(C)C)cc1)C(O)c1ccncc1 (stereo not given) | -2 | 1 | -4 | 24190* | 1 | 7
COCCCn1c(C(C)C)nc2oc3cc(OC)ccc3c(=O)c2c1=O | -1 | 1 | 1 | 20914* | 0 | 21
Cc1ccc(CNC(=O)CN2C(=O)C3(OCCCO3)c3ccccc32)cc1 | 38* | 4 | 40* | 11499 | -21 | 22
O=C(/C=C/c1ccccc1Cl)Nc1ccncc1 | 0 | -4 | -13 | 3328 | -2 | 4
Cn1c2ccc(F)cc2c2ncn(Cc3ccccn3)c(=O)c21 | 0 | -3 | 9 | 6207 | 5 | 27
CC(C)Oc1ccc(C(=O)NCC(=O)O)cc1 | 1 | 3 | -5 | 4728 | 0 | 2
COc1ccc2nc(NC(=O)CSc3nnc4n3C(C)(C)Cc3ccccc3-4)sc2c1 | 10 | -6 | 6 | 16715* | -12 | 8
COc1ccc(CN2C(=O)CC(=O)NC2=O)cc1 | ? | -4 | 1 | 21705* | -3 | 8
COc1ccc(N(CC(=O)NCc2ccco2)S(=O)(=O)c2ccccc2)cc1 | 2 | 5 | 6 | 4356 | 7 | 30
SMILES | BoNT-A LC inh2 | SARS 3CLpro inh | BoNT F protease | Autofluor counter | Anthrax LF prot | DUSP3 inh
O=C(NC(=S)NCCN1CCOCC1)c1ccccc1 | 0 | 0 | -1 | 2010 | -2 | 14
O=C1c2ccccc2C(c2nnnn2Cc2ccccc2)N1Cc1cccc(F)c1 (stereo not given) | 1 | nt | 2 | 6110 | 1 | nt
CC(=NNC(=S)N1CCN(C2CCCCCC2)CC1)c1ccccn1 | 82* | nt | 74* | 4342 | 92* | nt
CSc1nnc(-c2ccc(S(=O)(=O)N3CCOCC3)cc2)n1CC1CCCO1 (stereo not given) | -5 | 3 | -11 | 17507* | -6 | 8
CCC(C)NC(=O)c1ccc(NC(=O)C2=C(C)OCCS2)cc1 (stereo not given) | -1 | -5 | 7 | 4425 | 4 | 49
CCC1(c2ccc(Cl)cc2)NC(=O)N(CC(=O)NC2CCCC(C)C2C)C1=O (stereo not given) | 0 | nt | -5 | ? | -4 | nt
Cc1n[nH]c(C)c1C(=O)CC1(O)C(=O)N(CCc2ccccc2)c2ccc(Br)cc21 (stereo not given) | 0 | 2 | 5 | 11230 | 0 | 25
